# Test results as given in PubChem BioAssay (EPA / NIEHS).
# Results filed as inconclusive are left out. Some compounds were tested as several samples or in several runs, with calls that do not always agree. The source made the active and inactive calls. How the source made its calls, unless noted: active means hit-call score of the fitted dose curve at least 0.9, where 1 is the maximum; inactive means score below 0.9.
# How the values were obtained:
# [1] = read-out: Monokine induced gamma interferon (MIG), CXCL9 (gene 4283); test: BSK_SAg_MIG: BioMAP Diversity Plus: SAg Assay for Monokine induced gamma interferon (MIG) Biomarker Activity (AID 2283092); details: primary human HUVEC with PBMC; actives raise or lower the signal
# Outline: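 Values reflect bidirectional fitting of ELISA-measured MIG against DMSO vehicle, taken 24 h after dosing of a co-culture of human umbilical vein endothelial cells and peripheral blood mononuclear cells.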
# [2] = BSK_SAg_PBMCCytotoxicity: PBMC Cytotoxicity Assessment in the BioMAP Diversity Plus: SAg Assay (AID 2283093); details: primary human HUVEC with PBMC;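 further: PBMC viability measured as Alamar Blue reduction fluorescence at 546/580 nm; fitted both ways against DMSO so a hit may be loss or gain of signal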;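 on AC50: PBMC superantigen activated with SEB plus TSST-1 one hour after compound addition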
# Outline: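 HUVEC/PBMC co-culture; PBMC exposed to chemical 1 h before SEB and TSST-1 activation (20 ng/mL each), incubated 90 h, then Alamar Blue 6 h, fluorescence 546/580 nm. Bidirectional fit versus DMSO baseline.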
# [3] = read-out: Interleukin-8 (IL8), CXCL8 (gene 3576); test: BSK_SAg_IL8: BioMAP Diversity Plus: SAg Assay for Interleukin-8 (IL8) Biomarker Activity (AID 2283094); details: primary human HUVEC with PBMC; actives raise or lower the signal
# Outline: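 ELISA read-out of IL-8 in a primary human vascular co-culture (umbilical vein endothelium plus PBMC), taken 24 h after compound addition. Values derive from bidirectional fits against DMSO negative controls.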
# [4] = BSK_SAg_Proliferation: Cell Proliferation Assessment in the BioMAP Diversity Plus: SAg Assay (AID 2283095); details: primary human HUVEC with PBMC;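 further: relative cell number as total protein by SRB absorbance in sub-confluent culture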
# Outline: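 Cells (endothelium plus PBMC, human primary) were dosed with chemical, cultured 96 h, fixed in 10% TCA and stained with 0.1% SRB. Absorbance at 560 nm gave relative protein, fitted bidirectionally relative to DMSO.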
# [5] = BSK_SAg_SRB: Viability Assessment in the BioMAP Diversity Plus: SAg Assay (AID 2283096); details: primary human HUVEC with PBMC;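 further: cells read one day after compound addition; hits may be either gain or loss of signal compared with DMSO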
# Outline: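 Human umbilical vein endothelial cells co-cultured with PBMC, read 24 h after compound dosing. Total protein measured by sulforhodamine B staining (0.1% SRB after 10% TCA fixation, absorbance 560 nm); bidirectional fit versus DMSO baseline.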
# [6] = biological target: human Ephrin type-A Receptor 1 (EphA1), EPHA1 (gene 2041) (UniProt P21709); test: NVS_ENZ_hEphA1: NovaScreen (NVS) Enzymatic Assay for human Ephrin type-A Receptor 1 (EphA1) (AID 2283158; active means hit-call score of the fitted dose curve at least 0.9, where 1 is the maximum;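 further: activity is signal loss versus DMSO meaning EphA1 kinase inhibition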)
# human Ephrin type-A Receptor 1 (EphA1), EPHA1 (gene 2041), sequence (P21709 whole entry, looked up): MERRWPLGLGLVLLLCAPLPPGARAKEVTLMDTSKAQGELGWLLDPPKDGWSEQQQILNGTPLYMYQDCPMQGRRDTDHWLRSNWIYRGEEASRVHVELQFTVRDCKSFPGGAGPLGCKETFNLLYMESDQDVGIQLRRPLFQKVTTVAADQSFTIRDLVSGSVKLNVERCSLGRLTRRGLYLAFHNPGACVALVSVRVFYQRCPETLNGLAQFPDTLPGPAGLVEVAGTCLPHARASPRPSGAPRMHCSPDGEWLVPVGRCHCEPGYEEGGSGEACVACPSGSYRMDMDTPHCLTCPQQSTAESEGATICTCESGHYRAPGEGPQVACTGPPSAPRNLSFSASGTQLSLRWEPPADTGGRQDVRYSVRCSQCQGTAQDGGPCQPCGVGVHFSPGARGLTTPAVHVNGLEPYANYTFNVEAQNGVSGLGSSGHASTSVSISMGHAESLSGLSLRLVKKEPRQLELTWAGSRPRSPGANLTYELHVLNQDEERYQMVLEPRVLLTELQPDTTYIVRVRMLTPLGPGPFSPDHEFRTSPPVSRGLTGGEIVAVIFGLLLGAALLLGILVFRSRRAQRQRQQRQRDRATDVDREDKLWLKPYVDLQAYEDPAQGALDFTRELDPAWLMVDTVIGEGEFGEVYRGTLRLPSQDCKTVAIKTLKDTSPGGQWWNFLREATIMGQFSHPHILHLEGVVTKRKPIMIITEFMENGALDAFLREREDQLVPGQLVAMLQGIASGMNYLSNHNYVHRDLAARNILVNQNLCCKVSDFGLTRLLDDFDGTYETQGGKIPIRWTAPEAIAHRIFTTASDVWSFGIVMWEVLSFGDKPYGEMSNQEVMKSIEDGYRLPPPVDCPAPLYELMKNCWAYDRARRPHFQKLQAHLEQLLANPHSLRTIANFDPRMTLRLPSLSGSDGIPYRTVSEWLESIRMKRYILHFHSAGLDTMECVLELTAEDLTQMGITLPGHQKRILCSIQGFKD
# Outline: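 Cell-free enzymatic assay with recombinant EphA1 and fluorescent substrate; product separated by electrophoretic mobility shift, fluorescence intensity read 1 hour after dosing. Loss of signal versus DMSO baseline; primary duplicate screen at 25 uM, actives followed to 50 uM top concentration.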
# [7] = biological target: human Caspase 5 (CASP5), CASP5 (gene 838) (UniProt P51878); test: NVS_ENZ_hCASP5: NovaScreen (NVS) Enzymatic Assay for human Caspase 5 (CASP5) (AID 2283137; active means hit-call score of the fitted dose curve at least 0.9, where 1 is the maximum)
# human Caspase 5 (CASP5), CASP5 (gene 838), sequence (P51878 whole entry, looked up): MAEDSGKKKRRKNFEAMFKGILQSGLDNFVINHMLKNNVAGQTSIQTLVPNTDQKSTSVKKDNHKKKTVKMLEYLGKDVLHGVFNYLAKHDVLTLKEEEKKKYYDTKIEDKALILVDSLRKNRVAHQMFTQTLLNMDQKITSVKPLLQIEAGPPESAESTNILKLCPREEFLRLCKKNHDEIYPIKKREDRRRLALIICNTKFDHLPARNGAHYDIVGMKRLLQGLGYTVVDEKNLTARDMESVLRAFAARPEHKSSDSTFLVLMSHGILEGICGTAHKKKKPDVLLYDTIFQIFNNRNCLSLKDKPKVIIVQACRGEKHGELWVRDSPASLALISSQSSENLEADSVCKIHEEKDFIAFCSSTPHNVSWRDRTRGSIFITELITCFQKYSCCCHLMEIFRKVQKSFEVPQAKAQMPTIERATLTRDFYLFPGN
# Outline: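 E. coli-derived enzyme, cell-free, 2 h incubation, fluorescence intensity. 25 uM duplicate single-point; hits → concentration series to 50 uM. DMSO baseline, positive/negative controls on every plate.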
# [8] = biological target: human Dual Specificity Protein Phosphatase 3 (DUSP3), DUSP3 (gene 1845) (UniProt P51452); test: NVS_ENZ_hDUSP3: NovaScreen (NVS) Enzymatic Assay for human Dual Specificity Protein Phosphatase 3 (DUSP3) (AID 2283152; active means hit-call score of the fitted dose curve at least 0.9, where 1 is the maximum;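 further: phosphatase activity of recombinant human DUSP3 on a fluorogenic substrate without cells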)
# human Dual Specificity Protein Phosphatase 3 (DUSP3), DUSP3 (gene 1845), sequence (P51452 whole entry, looked up): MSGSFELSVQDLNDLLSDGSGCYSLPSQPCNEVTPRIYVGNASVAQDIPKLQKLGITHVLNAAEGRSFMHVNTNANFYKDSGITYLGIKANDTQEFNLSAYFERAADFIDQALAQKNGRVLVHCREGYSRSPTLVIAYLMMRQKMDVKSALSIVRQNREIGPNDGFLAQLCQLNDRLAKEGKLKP
# Outline: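 Cell-free assay with recombinant human DUSP3 and fluorogenic substrate, read by fluorescence intensity. Primary screen ran duplicate at 25 uM; actives followed up in concentration series; loss of signal versus DMSO scored.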
# [9] = biological target: human Beta-secretase (BACE), BACE1 (gene 23621) (UniProt P56817); test: NVS_ENZ_hBACE: NovaScreen (NVS) Enzymatic Assay for human Beta-secretase (BACE) (AID 2283140; active means hit-call score of the fitted dose curve at least 0.9, where 1 is the maximum;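 further: hits are inhibitors that reduce fluorescent substrate signal versus DMSO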)
# human Beta-secretase (BACE), BACE1 (gene 23621), sequence (P56817 whole entry, looked up): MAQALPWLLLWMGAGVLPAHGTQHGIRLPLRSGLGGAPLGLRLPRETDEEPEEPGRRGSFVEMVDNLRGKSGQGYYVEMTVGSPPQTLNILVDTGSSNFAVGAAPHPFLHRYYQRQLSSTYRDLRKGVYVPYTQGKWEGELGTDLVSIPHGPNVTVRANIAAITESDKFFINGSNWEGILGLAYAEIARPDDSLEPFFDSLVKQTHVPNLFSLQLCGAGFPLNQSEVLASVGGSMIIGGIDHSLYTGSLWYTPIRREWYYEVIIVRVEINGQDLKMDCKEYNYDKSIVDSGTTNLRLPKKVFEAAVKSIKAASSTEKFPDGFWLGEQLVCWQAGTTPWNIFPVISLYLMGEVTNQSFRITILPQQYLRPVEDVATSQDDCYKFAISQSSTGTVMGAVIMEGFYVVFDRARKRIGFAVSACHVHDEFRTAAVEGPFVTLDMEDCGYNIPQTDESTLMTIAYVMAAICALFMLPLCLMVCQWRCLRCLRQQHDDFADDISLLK
# Outline: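 Compounds were first tested in duplicate at 25 uM, then actives in concentration series, against recombinant BACE1 from SF9 cells. Enzyme activity was measured by fluorescence intensity 1 hour after dosing, with DMSO as negative control.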
# [10] = biological target: human CYP19A1, CYP19A1 (gene 1588) (UniProt P11511); test: NVS_ADME_hCYP19A1: NovaScreen (NVS) CYP450-related Enzyme Activity (ADME) Assay for human CYP19A1 (AID 2283098; active means hit-call score of the fitted dose curve at least 0.9, where 1 is the maximum)
# human CYP19A1, CYP19A1 (gene 1588), sequence (P11511 whole entry, looked up): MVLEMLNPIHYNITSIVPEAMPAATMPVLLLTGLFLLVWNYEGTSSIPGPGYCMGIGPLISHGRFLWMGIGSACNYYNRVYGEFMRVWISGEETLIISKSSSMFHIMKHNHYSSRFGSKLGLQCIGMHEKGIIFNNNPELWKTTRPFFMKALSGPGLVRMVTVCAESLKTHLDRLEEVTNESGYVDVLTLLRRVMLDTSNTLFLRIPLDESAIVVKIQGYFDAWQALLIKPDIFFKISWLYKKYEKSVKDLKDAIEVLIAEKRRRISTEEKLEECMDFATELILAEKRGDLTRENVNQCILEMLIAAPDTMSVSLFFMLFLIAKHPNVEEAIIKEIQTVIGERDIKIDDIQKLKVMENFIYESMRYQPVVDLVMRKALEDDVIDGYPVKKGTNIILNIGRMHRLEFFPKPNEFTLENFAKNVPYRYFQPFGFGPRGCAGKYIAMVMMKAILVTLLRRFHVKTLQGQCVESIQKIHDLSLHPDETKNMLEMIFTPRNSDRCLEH
# Outline: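 Recombinant enzyme in a cell-free format, read 0.5 h after dosing by fluorescence from a fluorogenic substrate. Loss of signal was fitted against acetonitrile as baseline. Primary screen in duplicate at 10 uM, actives then tested in concentration series.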
# [11] = biological target: human CYP2C9, CYP2C9 (gene 1559) (UniProt P11712); test: NVS_ADME_hCYP2C9: NovaScreen (NVS) CYP450-related Enzyme Activity (ADME) Assay for human CYP2C9 (AID 2283108; active means hit-call score of the fitted dose curve at least 0.9, where 1 is the maximum)
# human CYP2C9, CYP2C9 (gene 1559), sequence (P11712 whole entry, looked up): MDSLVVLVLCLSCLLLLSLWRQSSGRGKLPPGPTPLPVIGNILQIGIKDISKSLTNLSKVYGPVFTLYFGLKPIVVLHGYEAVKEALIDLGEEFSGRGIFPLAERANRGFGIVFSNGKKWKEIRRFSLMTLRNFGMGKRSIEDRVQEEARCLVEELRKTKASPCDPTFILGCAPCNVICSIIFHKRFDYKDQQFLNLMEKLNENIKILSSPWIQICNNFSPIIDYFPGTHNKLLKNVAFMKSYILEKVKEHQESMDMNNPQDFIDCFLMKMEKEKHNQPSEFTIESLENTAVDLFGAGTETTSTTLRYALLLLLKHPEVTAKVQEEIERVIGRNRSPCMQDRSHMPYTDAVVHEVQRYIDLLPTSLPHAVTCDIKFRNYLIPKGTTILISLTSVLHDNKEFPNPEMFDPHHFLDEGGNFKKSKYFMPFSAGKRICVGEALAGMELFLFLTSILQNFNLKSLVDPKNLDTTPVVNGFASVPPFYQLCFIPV
# Outline: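 Recombinant human CYP2C9 expressed in SF9 cells, fluorogenic substrate, fluorescence read 0.75 h after dosing. Chemicals first run in duplicate at 10 uM, with actives followed in concentration series; loss of signal versus acetonitrile baseline.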
# [12] = biological target: Mitogen-activated protein kinase 3 (Homo sapiens) (UniProt P27361); test: NVS_ENZ_hMAPK3: NovaScreen (NVS) Enzymatic Assay for human Mitogen-Activated Protein Kinase 3 (MAPK 3) (AID 2283177; active means hit-call score of the fitted dose curve at least 0.9, where 1 is the maximum)
# Mitogen-activated protein kinase 3 (Homo sapiens), sequence (P27361 whole entry, looked up): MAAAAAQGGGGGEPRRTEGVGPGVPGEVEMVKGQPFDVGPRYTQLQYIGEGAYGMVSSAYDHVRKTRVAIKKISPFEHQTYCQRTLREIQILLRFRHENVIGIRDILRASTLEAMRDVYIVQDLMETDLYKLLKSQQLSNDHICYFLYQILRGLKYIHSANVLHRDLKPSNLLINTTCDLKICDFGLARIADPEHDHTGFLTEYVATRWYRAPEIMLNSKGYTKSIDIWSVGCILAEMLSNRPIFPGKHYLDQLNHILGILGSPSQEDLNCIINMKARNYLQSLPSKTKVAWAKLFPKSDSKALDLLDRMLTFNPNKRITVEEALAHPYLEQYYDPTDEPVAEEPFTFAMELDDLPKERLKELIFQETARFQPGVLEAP
# Outline: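 Cell-free enzymatic assay with recombinant protein and specific substrate; fluorescence and electrophoretic mobility shift read-out 1 h after dosing. Primary screen duplicate at 25 uM; actives then run in concentration-response up to 50 uM, loss of signal versus DMSO.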
# [13] = biological target: human CYP2D6, CYP2D6 (gene 1565) (UniProt P10635); test: NVS_ADME_hCYP2D6: NovaScreen (NVS) CYP450-related Enzyme Activity (ADME) Assay for human CYP2D6 (AID 2283107; active means hit-call score of the fitted dose curve at least 0.9, where 1 is the maximum)
# human CYP2D6, CYP2D6 (gene 1565), sequence (P10635 whole entry, looked up): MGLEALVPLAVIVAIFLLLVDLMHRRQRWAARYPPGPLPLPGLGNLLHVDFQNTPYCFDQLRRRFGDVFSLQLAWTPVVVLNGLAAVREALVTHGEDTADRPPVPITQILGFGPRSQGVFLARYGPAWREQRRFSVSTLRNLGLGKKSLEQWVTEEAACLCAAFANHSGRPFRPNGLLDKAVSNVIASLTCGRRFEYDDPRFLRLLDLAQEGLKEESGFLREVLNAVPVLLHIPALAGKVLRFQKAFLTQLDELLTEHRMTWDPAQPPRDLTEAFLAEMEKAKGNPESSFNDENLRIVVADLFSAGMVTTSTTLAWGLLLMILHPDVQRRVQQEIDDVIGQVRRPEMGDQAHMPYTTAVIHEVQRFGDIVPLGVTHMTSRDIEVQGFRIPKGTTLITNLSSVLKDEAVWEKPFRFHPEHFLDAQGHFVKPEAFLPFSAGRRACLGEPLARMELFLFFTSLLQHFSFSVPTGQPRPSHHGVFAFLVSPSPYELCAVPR
# Outline: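 Cell-free assay using recombinant enzyme expressed in insect cells, with fluorescence-intensity readout of enzyme activity 1 hour after chemical dosing. Loss of signal versus acetonitrile negative control indicates inhibition. Primary screen ran in duplicate at 10 uM; actives were retested in concentration series.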
# [14] = biological target: Cytochrome P450 3A4 (Homo sapiens) (UniProt P08684); test: NVS_ADME_hCYP3A4: NovaScreen (NVS) CYP450-related Enzyme Activity (ADME) Assay for human CYP3A4 (AID 2283110; active means hit-call score of the fitted dose curve at least 0.9, where 1 is the maximum)
# Cytochrome P450 3A4 (Homo sapiens), sequence (P08684 whole entry, looked up): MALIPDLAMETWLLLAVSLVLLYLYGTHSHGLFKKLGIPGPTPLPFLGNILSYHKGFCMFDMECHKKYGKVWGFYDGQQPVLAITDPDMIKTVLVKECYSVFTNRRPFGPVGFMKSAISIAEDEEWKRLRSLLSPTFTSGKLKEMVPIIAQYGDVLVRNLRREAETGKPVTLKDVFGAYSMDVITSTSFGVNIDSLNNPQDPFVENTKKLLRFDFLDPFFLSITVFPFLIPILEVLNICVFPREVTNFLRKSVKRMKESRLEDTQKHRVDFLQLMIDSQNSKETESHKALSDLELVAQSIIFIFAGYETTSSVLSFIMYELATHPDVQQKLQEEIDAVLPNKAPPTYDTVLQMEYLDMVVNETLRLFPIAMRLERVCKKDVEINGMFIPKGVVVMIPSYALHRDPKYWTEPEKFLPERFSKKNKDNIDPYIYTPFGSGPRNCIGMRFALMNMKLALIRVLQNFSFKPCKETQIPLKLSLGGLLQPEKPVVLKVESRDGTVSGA
# Outline: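 Cell-free recombinant enzyme expressed in insect cells; fluorescent substrate turnover read after 0.33 h, acetonitrile as negative control. Primary screen in duplicate at 10 uM, actives then tested in concentration series.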
smiles,measurement,setting,value
CCC(C)c1cc([N+](=O)[O-])cc([N+](=O)[O-])c1OC(=O)OC(C)C (configuration not stated),AC50,[1],9.7 µM (active)
same,AC50,[2],28.3 µM (active)
same,outcome,[3],inactive
same,AC50,[4],9.53 µM (active)
same,AC50,[5],20 µM (active)
same,AC50,[6],14 µM (active)
CCOC(=O)C(C#N)=C(c1ccccc1)c1ccccc1,outcome,[1],inactive
same,AC50,[2],1.24 µM (active)
same,outcome,[2],inactive
same,AC50,[4],14.1 µM (active)
same,outcome,[4],inactive
same,outcome,[5],inactive
CN(c1nccc(=O)[nH]1)C1CCN(c2nc3ccccc3n2Cc2ccc(F)cc2)CC1,outcome,[1],inactive
same,outcome,[2],inactive
same,outcome,[4],inactive
same,outcome,[5],inactive
C[C@@H]1CCN(C(=O)[C@H](CCCN=C(N)N)NS(=O)(=O)c2cccc3c2NC[C@H](C)C3)[C@@H](C(=O)O)C1,outcome,[1],inactive
same,outcome,[2],inactive
same,outcome,[4],inactive
same,outcome,[5],inactive
CN(C)C(=O)Nc1ccc(Oc2ccc(Cl)cc2)cc1,outcome,[1],inactive
same,outcome,[2],inactive
same,outcome,[4],inactive
same,outcome,[5],inactive
O=C(Nc1ccc2c(O)c(N=Nc3ccc(N=Nc4ccc(S(=O)(=O)O)cc4)cc3)c(S(=O)(=O)O)cc2c1)c1ccccc1,outcome,[1],inactive
same,outcome,[2],inactive
same,outcome,[4],inactive
same,outcome,[5],inactive
CCCCSCCCC,outcome,[6],inactive
CCCCCCCCCCCCCCCC(=O)OC/C=C(C)/C=C/C=C(C)/C=C/C1=C(C)CCCC1(C)C,outcome,[1],inactive
same,outcome,[2],inactive
same,AC50,[4],20 µM (active)
same,outcome,[5],inactive
same,AC50,[7],5.57 µM (active)
same,AC50,[8],25 µM (active)
C=CC(=O)OCCCC,outcome,[6],inactive
COC(C)(C)CCO,outcome,[9],inactive
CCCC[O][Al]([O]CCCC)[O]CCCC,AC50,[7],0.138 µM (active)
same,outcome,[9],inactive
CN1C(=O)c2ccccc2C1=O,outcome,[10],inactive
CCOc1ccc(NC(=O)CC(C)=O)cc1,outcome,[6],inactive
CCCCCCOCCOCCO,AC50,[11],0.238 µM (active)
c1ccc(CCc2ccccc2)cc1,AC50,[1],34.1 µM (active)
same,AC50,[2],34.2 µM (active)
same,AC50,[5],35.9 µM (active)
C=C(C)C(=O)OCCOCCOCCOCCOC(=O)C(=C)C,outcome,[1],inactive
same,outcome,[2],inactive
same,AC50,[4],23.9 µM (active)
same,outcome,[5],inactive
same,AC50,[6],35.3 µM (active)
[O-]n1ccccc1=S.[O-]n1ccccc1=S.[Zn+2],outcome,[12],inactive
CCCCC(CC)COC(C)=O (configuration not stated),AC50,[13],5 µM (active)
CCCCCC(C)=O,outcome,[9],inactive
c1ccc2cc(Nc3ccc(Nc4ccc5ccccc5c4)cc3)ccc2c1,outcome,[1],inactive
same,outcome,[2],inactive
same,outcome,[4],inactive
same,outcome,[5],inactive
same,outcome,[7],inactive
same,AC50,[9],13.1 µM (active)
same,AC50,[8],22.4 µM (active)
same,outcome,[6],inactive
C1CCCCC1,outcome,[14],inactive
